Test results: PubChem BioAssay (NCI)
About 83,000 compounds went through this panel and 20% of them were active in at least one assay; those are over-represented in the sample as a whole.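 Percent growth is the endpoint: 0 to 100 indicates growth inhibition (40 means 60% inhibition), 0 means no net growth, and negative values indicate cell death.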 Active and inactive are the calls of the source. The calls were made as follows: active = growth percent below 10; inactive = the rest.

How the values were obtained:
Assay in all cases: NCI-60 one-dose screen, 48 h (100 = growth as untreated, 0 = no growth, -100 = all killed)
Conditions in all cases: 10 µM unless noted
[1] = system: SR leukemia
[2] = system: OVCAR-8 ovarian
[3] = system: OVCAR-5 ovarian
[4] = system: OVCAR-4 ovarian
[5] = system: SK-OV-3 ovarian
[6] = system: IGROV1 ovarian
[7] = system: OVCAR-3 ovarian
[8] = system: HS 578T breast
[9] = system: NCI/ADR-RES ovarian

Measured: growth

Cc1ccc(-c2nc(N3CCN(CC(=O)Nc4ccc(Cl)cc4)CC3)c3ccccc3n2)cc1
inactive: [1] 79.1% | [2] 92.3% | [3] 93.9% | [4] 96.2% | [5] 94.3% | [6] 96.3% | [7] 97.8% | [8] 92.6% | [9] 84.5%

CCCCn1c(=O)c(-c2cc(-c3ccc(Cl)cc3)nc(-c3ccc(Cl)cc3)c2)cc2ccc(Cl)cc21
inactive: [1] 98.1% | [2] 108% | [3] 94.1% | [4] 109% | [5] 99.6% | [6] 105% | [7] 112% | [8] 108% | [9] 95.9%

CN(C)CCCNc1nc2ccccc2c2c(=O)c3cc(F)ccc3sc12
inactive: [2] 45.3% | [3] 73.7% | [4] 36.6% | [5] 78.1% | [6] 40.5% | [7] 26% | [8] 46.7% | [9] 43%
active: [1] -37.9%

CCN(CC)CCNc1nc2ccccc2c2c(=O)c3cc(Cl)ccc3sc12
inactive: [2] 64.4% | [3] 81.6% | [4] 46.5% | [5] 54% | [6] 56.1% | [7] 51.3% | [8] 67.6% | [9] 27.1%
active: [1] -2.52%

COc1cc2cc(Oc3ccc(NC(=O)Nc4ccc(Cl)c(C(F)(F)F)c4)cc3)c(C)nc2cc1OCCN1CCOCC1
active: [1] -1.99%
inactive: [2] 13.4% | [3] 55.6% | [4] 31.6% | [5] 31% | [6] 34.7% | [7] 16.5% | [8] 72.6% | [9] 11.4%

CCOC(=O)c1cn2ncnc(Oc3ccc(NC(=O)NCCN(C)C)c(Cl)c3)c2c1C
active: [1] -13.1%
inactive: [2] 78.9% | [3] 91.6% | [4] 82.4% | [5] 94.1% | [6] 78.7% | [7] 75% | [8] 85.6% | [9] 88.7%

O=c1c2cc(F)ccc2sc2c(NCCN3CCOCC3)nc3ccccc3c12
inactive: [1] 28.3% | [2] 81.4% | [3] 89.5% | [4] 67.5% | [5] 85% | [6] 74.6% | [7] 76.8% | [8] 63.3% | [9] 72.5%

CNC(=O)c1cc(-n2ccc3cc(NC(=O)c4ccc(N5CCOCC5)c(C(F)(F)F)c4)ccc32)ccn1
inactive: [1] 24.8% | [2] 27.7% | [3] 79.1% | [4] 64.4% | [5] 91.2% | [6] 77.7% | [7] 63.9% | [8] 47.1% | [9] 45.7%

Nc1nn(C(=O)Nc2ccc(Cc3ccccc3)cc2)c2ccc(Cl)cc12
inactive: [1] 71.7% | [2] 72.5% | [3] 55.7% | [4] 54.3% | [5] 91% | [6] 76.2% | [7] 76.7% | [8] 92.1% | [9] 67%

CCc1cccc2c1S/C(=C/c1ccc(OC)cc1)C2=O
inactive: [1] 15.1% | [2] 55.9% | [3] 76% | [4] 59.4% | [5] 79.3% | [6] 30.4% | [7] 23.8% | [8] 41.5% | [9] 30.2%

CCCCCCn1c(-c2ccc(C(=O)O/N=C(\N)c3ccc4c(c3)OCO4)cc2)nc(-c2ccccc2)c1-c1ccccc1
inactive: [2] 17.7% | [3] 43.2% | [4] 39.6% | [5] 98.7% | [7] 32.4%
active: [1] -26.3% | [6] -68.5% | [8] 4.78% | [9] -52.8%

COc1cc2cc(Oc3ccc(NC(=O)Nc4cccc(C(F)(F)F)c4)cc3)c(C)nc2cc1OCCN1CCOCC1
inactive: [2] 25.1% | [3] 109% | [4] 20.1% | [5] 92% | [6] 57.7% | [7] 28.6% | [8] 86% | [9] 45.3%
active: [1] 9.31%

O=c1c2cc(F)ccc2sc2c(N3CCNCC3)nc3ccc(F)cc3c12
active: [1] -46.3% | [2] 3.1% | [4] -63.8% | [7] -84.1% | [9] 4.72%
inactive: [3] 60.3% | [5] 84% | [6] 36.3% | [8] 46.6%

COc1cc(C2CC(c3ccc(N(C)C)cc3)=NN2C(C)=O)cc(OC)c1OC (stereo unspecified)
active: [1] -17.2% | [7] -38.2% | [8] 0.792% | [9] -24.4%
inactive: [2] 38.9% | [3] 54.5% | [4] 51.5% | [5] 24.9% | [6] 30.4%

CN(C)CCNc1nc2ccccc2c2c(=O)c3cc(F)ccc3sc12
active: [1] -23.5%
inactive: [2] 40.2% | [3] 76.9% | [4] 29.9% | [5] 77.1% | [6] 49% | [7] 38.1% | [8] 47.8% | [9] 38.3%

Cc1[nH]c(C(=O)Nc2ccc(C(=O)NCCN)cc2OC(C)C)c(Cl)c1Cl
inactive: [3] 89.4% | [5] 90.5% | [6] 64.1% | [8] 35.1% | [9] 91%
active: [1] -51.3% | [2] 9.08% | [4] -12.2% | [7] -6.76%

CCCCCCCCCCCCCCCCCC1OCC(COC(=O)O[C@]2(CC)C(=O)OCc3c2cc2n(c3=O)Cc3cc4ccccc4nc3-2)O1 (stereo partly specified)
active: [1] 8.38%
inactive: [2] 70.2% | [3] 95.6% | [4] 100% | [5] 83.9% | [6] 81.5% | [7] 94.5% | [8] 99.5% | [9] 66.6%

c1ccc(CO[C@H]2CO[C@H]3[C@@H]2OC[C@@H]3Oc2ccc(Nc3ncnc4ccsc34)cc2)cc1
inactive: [1] 60.6% | [2] 81.6% | [3] 94.9% | [4] 81.8% | [5] 95.8% | [6] 70.3% | [7] 93.7% | [8] 90.5% | [9] 73.3%

O=c1c2cc(F)ccc2sc2c(N3CCCCC3)nc3ccccc3c12
inactive: [1] 121% | [2] 99.6% | [3] 98.4% | [4] 116% | [5] 103% | [6] 101% | [7] 110% | [8] 105% | [9] 101%

Cc1nn(-c2ccccc2)c(-n2ccnc2)c1/C=N/Nc1nc(-c2ccc(F)cc2)cs1
inactive: [1] 49% | [2] 76.1% | [3] 105% | [4] 56% | [5] 81.4% | [6] 87.4% | [7] 84.8% | [8] 82.9% | [9] 79.2%

O=C(Nc1ccc(Cl)cc1F)c1ccccc1O
inactive: [1] 15.8% | [2] 44.8% | [3] 71.1% | [4] 54.6% | [5] 42.3% | [6] 20.5% | [7] 30.9% | [8] 41.6% | [9] 34.5%

c1ccc2c(c1)Nc1ccncc1S2
inactive: [1] 200% | [2] 101% | [3] 89.5% | [4] 93.1% | [5] 112% | [6] 99.4% | [7] 119% | [8] 102% | [9] 107%

O=C(/C=C/c1cccc2ccccc12)c1ccc(NC(=O)c2ccccc2CN2C(=O)c3ccccc3C2=O)cc1
inactive: [1] 23.5% | [2] 75.4% | [3] 96.6% | [4] 58.7% | [5] 82.3% | [6] 79.1% | [7] 34.7% | [8] 66.2% | [9] 61%

COc1cc(Nc2cn[nH]c2-c2ccc(Cl)cc2)cc(OC)c1OC
inactive: [1] 10.1% | [2] 70.2% | [3] 54.6% | [4] 61.5% | [5] 30.9% | [6] 39.8% | [7] 32.1% | [8] 44.1%
active: [9] -26%

CS(=O)(=O)N(c1cc(-c2ccc3ncnc(Nc4ccc(F)c(Cl)c4)c3c2)cnc1Cl)S(C)(=O)=O
active: [6] -22.3% | [8] -1.88%
inactive: [1] 47.5% | [2] 66.1% | [3] 30.6% | [4] 65.7% | [5] 14.6% | [7] 36.1% | [9] 69%

Cc1cccc2c3c(sc12)C(c1ccc(Cl)cc1)C(C#N)=C(N)O3 (stereo unspecified)
active: [7] -17.3% | [9] 9.13%
inactive: [1] 15.8% | [2] 22.2% | [3] 23.3% | [4] 58.4% | [5] 60.1% | [6] 23.8% | [8] 15.9%

Cc1ccc(-c2cnc3sc(C(=O)NCCc4ccccc4)c(C)n23)cc1
inactive: [1] 110% | [2] 96.9% | [3] 98.5% | [4] 67% | [5] 84.6% | [6] 80.5% | [7] 79.4% | [8] 86.4% | [9] 104%

CCCCn1c(=O)c(-c2cc(-c3ccc(Cl)cc3)nc(-c3ccc(Cl)cc3)c2)cc2cc(C)ccc21
inactive: [1] 109% | [2] 100% | [3] 100% | [4] 110% | [5] 115% | [6] 96.4% | [7] 112% | [8] 99.1% | [9] 104%

COC(=O)Nc1ccc(-c2nc(-c3cccc(OC)c3)c(-c3ccnc(Br)c3)[nH]2)cc1
active: [1] 3.64%
inactive: [2] 48% | [3] 85.6% | [4] 51.5% | [5] 88.1% | [6] 72.5% | [7] 70.2% | [8] 33.4% | [9] 45.2%
